# Test results from the supplement of paper PMC6555819.
# Experiments:
# Assay in all cases: PBM binding z-score (relative to random genomic background probes); higher = stronger binding; sequences stand for … in GC…GCGATTGACAGCGTAGAATGAAGG
# [1] = test system: FXR:RXRa (NR concentration 270 nM, RXRa partner concentration 90 nM)
# How it was run: (§1)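 Binding buffer was PBS pH 7.4 with 2% milk, 0.02% Triton X-100, 1 mM DTT, 0.2 mg/mL BSA and 0.4 mg/ml salmon testes DNA. In it, ligand-free nuclear receptor dimers were incubated 1 h on custom Agilent 4×180K protein-binding microarrays carrying double-stranded probes. Antibodies against each partner (one per run) detected binding, and z-scores were calculated against random background probes after regression normalization of scanned fluorescence.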
# [2] = test system: LXRa:RXRa (NR concentration 270 nM, RXRa partner concentration 90 nM)
# How it was run: as §1
# [3] = test system: LXRa homodimer (NR concentration 270 nM)
# How it was run: as §1
# [4] = test system: LXRb:RXRa (NR concentration 270 nM, RXRa partner concentration 90 nM)
# How it was run: as §1
# [5] = test system: LXRb homodimer (NR concentration 270 nM)
# How it was run: as §1
# [6] = test system: PPARa:RXRa (NR concentration 270 nM, RXRa partner concentration 90 nM)
# How it was run: as §1
# [7] = test system: PPARg:RXRa (NR concentration 180 nM, RXRa partner concentration 90 nM)
# How it was run: as §1
# [8] = test system: PPARg:RXRa 270nM:90nM, anti-RXR (NR concentration 270 nM, RXRa partner concentration 90 nM)
# How it was run: as §1
# [9] = test system: PPARg:RXRa 30nM:10nM, anti-RXR (NR concentration 30 nM, RXRa partner concentration 10 nM)
# How it was run: as §1
# [10] = test system: PPARg:RXRa 90nM:30nM, anti-RXR (NR concentration 90 nM, RXRa partner concentration 30 nM)
# How it was run: as §1
# [11] = test system: PPARg:RXRa DBDmut IVT, anti-RXR (DBD mutation: RXRa K156A/R161A, NR concentration 270 nM, RXRa partner concentration 90 nM)
# How it was run: as §1
# [12] = test system: PPARg:RXRa IVT, anti-PPARg (NR concentration 270 nM, RXRa partner concentration 90 nM)
# How it was run: as §1
# [13] = test system: PPARg DBDmut:RXRa IVT, anti-PPARg (DBD mutation: PPARg1 K132A/R137A, NR concentration 270 nM, RXRa partner concentration 90 nM)
# How it was run: as §1
# [14] = test system: PPARg DBDmut IVT, anti-PPARg (DBD mutation: PPARg1 K132A/R137A, NR concentration 270 nM)
# How it was run: as §1
# [15] = test system: PPARg homodimer (NR concentration 180 nM)
# How it was run: as §1
# [16] = test system: PXR:RXRa (NR concentration 270 nM, RXRa partner concentration 90 nM)
# How it was run: as §1
# [17] = test system: PXR homodimer (NR concentration 270 nM)
# How it was run: as §1
# [18] = test system: RARa:RXR (NR concentration 270 nM, RXRa partner concentration 90 nM)
# How it was run: as §1
# [19] = test system: RARa homodimer (NR concentration 270 nM)
# How it was run: as §1
# [20] = test system: RARb:RXRa (NR concentration 270 nM, RXRa partner concentration 90 nM)
# How it was run: as §1
Sequence,PBM binding z-score [1],PBM binding z-score [2],PBM binding z-score [3],PBM binding z-score [4],PBM binding z-score [5],PBM binding z-score [6],PBM binding z-score [7],PBM binding z-score [8],PBM binding z-score [9],PBM binding z-score [10],PBM binding z-score [11],PBM binding z-score [12],PBM binding z-score [13],PBM binding z-score [14],PBM binding z-score [15],PBM binding z-score [16],PBM binding z-score [17],PBM binding z-score [18],PBM binding z-score [19],PBM binding z-score [20]
ATCTCTAGGTAACCAAGTTCAGTGGATGCCGAAC,0.155,0.544,0.622,0.38,0.373,0.94,0.437,0.741,0.192,0.555,3.66,2.83,0.893,0.352,0.334,1.94,1.5,0.454,0.529,1.18
GTACCAAGGTGAATTGGTCGTTGATGAGTAGGCG,0.321,0.0311,-0.495,-0.18,-0.792,0.557,0.383,0.173,-0.286,-0.112,1.6,1.85,0.108,0.076,-0.163,-0.436,-0.573,-0.15,-0.635,1.17
CCTGCTAGGTCAATGGGCAGCTAAAGCAGCTCGC,1.94,1.62,-0.481,0.861,-0.588,2.59,2.02,3.18,0.64,2.19,3.7,3.4,-0.844,-1.02,0.228,0.352,-0.589,1.07,-0.679,3.6
CAGCCTAGGTCACGGCCAGTATAGGAGGAACGTT,4.98,3.61,0.175,2.7,-0.639,4.72,4.54,4.44,1.29,3.12,3.65,4.36,0.0261,-0.166,1.71,2.34,-0.132,3.45,0.239,4.6
CGTCAAAGTTCAACGTAACGTAACAGAAAGCAGC,6.54,5.59,2.98,3.72,1.38,4.94,4.58,4.97,2.08,3.84,0.266,1.76,0.727,1.04,2.48,4.4,2.41,3.07,1.3,5.18
ACGGACAGGTGAGTGAAGGTAACTCAGCTGGACG,0.715,0.141,-0.591,-0.294,-0.864,0.253,0.452,0.12,-0.363,0.0719,0.373,0.578,-0.111,-0.701,-0.338,-0.142,-0.376,0.477,-0.21,0.913
CAAACTAGGTCAAGAGGTCAAGGTCCGCTTCCCG,6.64,6.02,4.56,4.63,1.32,6.41,9.76,8.19,6.69,8.28,8.52,8.45,0.83,-0.359,5.33,5.88,1.72,7.29,2.29,5.54
CGTCCAAGGTCAGAGAGGTCAGTGAGTGCCGAGT,6.29,5.06,3.37,4.79,0.412,5.19,3.71,4.4,0.893,2.59,2.89,3.66,-0.0729,-0.219,3.93,6.23,12.6,5.43,2.9,5.37
ACTATTAGTTGAGACGAGGTCAACCGATAGGTTG,3.42,3.7,2.01,3.53,0.73,4.15,1.97,2.35,0.821,1.85,0.226,2.11,0.554,1.21,2.65,5.3,2.57,4.97,1.07,3.52
CAAACTAGGTCAAGTTCAAAGTCGGTTTGTGCCA,5.99,4.84,4.22,3.64,1.37,5.81,8.91,7.48,5.88,7.46,8.65,8.81,3.54,4.23,3.54,5.1,6.98,3.97,1.55,4.88
CATACAGGGTCAGCTAGGCCAAAGTAGGGACGGC,4.83,3.04,0.0314,2.39,0.557,4.4,3.32,3.26,0.781,1.85,0.935,2.57,0.812,0.367,1.48,2.55,0.23,3.25,0.847,4.14
CTCGAAAGGTCGTGCTCAGGCGAGTATACCAAAC,5,3.56,-0.183,2.93,-0.132,5.03,2.05,3.49,0.448,1.95,0.449,1.53,0.141,-0.559,0.928,2.68,-0.312,3.16,-0.0786,3.98
CAAACTAGGTCACGAAAGGTTAAAGTCGAATGAC,5.89,7.18,3.46,5.5,0.758,6.04,9.67,7.92,5.98,8.04,8.39,9.07,2.59,1.97,3.32,5.8,0.579,5.4,1.18,5.01
CCTCGGAGGACAGCAGGTCAGAGCTGTCCGCTTT,0.494,0.589,-0.357,-0.0868,-0.729,0.521,-0.863,-0.393,-1.22,-1.04,-0.0532,-0.162,-1.57,-1.57,0.113,0.0301,-0.196,0.742,-0.236,2.04
TCTCGGAGGACACGACGGTCAGAGCTTTCCAGAG,0.205,0.0184,-0.415,-0.277,-1.16,0.197,-0.0353,0.515,1.6,1.3,1.2,0.00965,-1.14,-0.952,-0.596,-0.328,-0.626,-0.317,-0.599,1.91
ATCGAAAGGTCGAAGCTGAGTATACCCACCCGAA,4.55,3.6,0.403,2.6,0.738,4.28,2.17,2.92,0.67,1.94,0.112,1.14,0.883,-0.0386,1.49,2.27,0.151,3.14,0.371,3.63
TCTTGTAGATCAACAGGAGGTTAACAAAGATCGA,0.166,1.73,0.274,1.3,-0.158,1.69,0.373,1.39,2.62,1.92,1.52,1.09,0.689,0.664,0.353,1.08,0.0367,1.36,-0.353,0.717
TCTCGGAGGACACGAAAGTTCAGAGCTCGACATC,1.03,2.18,2.89,0.952,-0.575,1.14,0.211,1.25,2.34,1.81,1.71,-0.0575,-0.141,-0.597,0.949,3.3,2.7,1.27,0.226,2.78
CATACAGGGTCAGCTAGGCCAGGGTAGGGACGGC,4.52,2.89,-0.0552,1.98,0.437,4.12,3.01,2.84,0.569,1.95,0.462,2.48,0.368,0.335,1.37,2.18,-0.00796,3.16,0.91,4.02
TCTTGGAGATCAGCAGGTTAAGAAAGCTGGCCAA,0.173,-0.0127,-0.38,0.0269,-0.539,0.752,-0.546,0.883,2.2,1.52,1.35,-0.4,-0.469,-0.467,-0.281,0.203,-0.366,0.266,0.00806,0.0526
CGTACTGGGCCAAAAAGGTCATTGATGCCGATAA,3.72,4.43,2.93,4.25,0.293,4.69,3.65,4.22,1.71,3.72,4.13,3.76,-0.0861,-0.32,3.08,4.6,3.5,4.94,1.6,3.87
TATACAGGGTCAAAAGCCAGAGTACGAATGTCGA,5.93,5.72,1.74,4.3,2.65,5.48,6.57,6.01,3.42,5.08,1.58,3.89,1.82,1.55,1.9,3.49,0.526,4.49,0.877,3.73
TCTAGTAGATCAAAGGTTAAGAAAGCCGAAGCCT,1.56,2.07,0.141,1.98,-0.538,4.8,8.6,8.24,8.54,8.99,2.37,3.82,0.0215,0.532,1.09,1.86,-0.328,2.97,0.336,1.72
CCTGCTAGGTCATGGTAAGCTAATCTACAGTATG,3.82,2.46,0.0967,1.86,-0.0761,3.64,2.48,2.64,0.993,1.66,4.44,3.92,0.752,0.561,1.24,1.15,-0.26,2.32,-0.305,3.87
TTACCAAGGTGAAAGGGCGTTGATGCACGCCTTG,1.12,0.702,-0.488,0.742,-0.657,3.48,5.55,5.63,4.32,5.82,1.85,3.87,0.557,0.204,0.404,1.14,-0.361,1.94,-0.167,1.88
AGAATGACGTTATTAAGATCAGGGAATTGCGGTC,-0.71,-0.589,-0.146,-0.6,-0.12,-0.251,0.405,0.0531,-0.0762,0.151,-0.6,-0.306,0.0629,0.222,-0.803,-0.327,-0.378,-0.472,-0.0308,-0.451
CGTCCAAGGTCAATGATAGGTCAGTGAAAGCATT,6.83,6,2.8,4.83,0.895,5.41,3.87,4.8,1.74,3.35,3.37,3.61,0.384,-0.272,6.66,5.17,1.58,6.7,1.7,5.31
TTACCAAGTTGAGCTGAGGTCGTTGATCCAACTC,0.614,0.638,-0.367,0.536,-0.873,1.03,-0.512,0.423,0.243,-0.0903,-0.673,0.221,-0.252,-0.114,-0.328,3.88,0.614,1.76,-0.601,0.659
